Screening results as filed in PubChem BioAssay.
sEH inhibitor: soluble epoxide hydrolase inhibitors, primary screen, biochemical, human sEH; AID 707, 2007; inhibition, % at 2 µM; 91,000 compounds, 0.34% hits; recombinant human sEH enzymatic activity assay; in the data active means inhibition above about 80%
CYP2C9 act: human CYP2C9 activators, primary screen, biochemical, luminescence; Cytochrome P450 2C9 (Homo sapiens), P11712; recombinant CYP2C9, luciferin-H conversion; stronger effect = higher value; factor 1 = untreated enzyme, 0 = blocked; activation factor at 5 µM; 96,000 compounds, 1.4% hits;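 active means activation factor of 2 or more for CYP2C9 at a 5 µM dose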
Target sequence (P11712 whole entry, looked up): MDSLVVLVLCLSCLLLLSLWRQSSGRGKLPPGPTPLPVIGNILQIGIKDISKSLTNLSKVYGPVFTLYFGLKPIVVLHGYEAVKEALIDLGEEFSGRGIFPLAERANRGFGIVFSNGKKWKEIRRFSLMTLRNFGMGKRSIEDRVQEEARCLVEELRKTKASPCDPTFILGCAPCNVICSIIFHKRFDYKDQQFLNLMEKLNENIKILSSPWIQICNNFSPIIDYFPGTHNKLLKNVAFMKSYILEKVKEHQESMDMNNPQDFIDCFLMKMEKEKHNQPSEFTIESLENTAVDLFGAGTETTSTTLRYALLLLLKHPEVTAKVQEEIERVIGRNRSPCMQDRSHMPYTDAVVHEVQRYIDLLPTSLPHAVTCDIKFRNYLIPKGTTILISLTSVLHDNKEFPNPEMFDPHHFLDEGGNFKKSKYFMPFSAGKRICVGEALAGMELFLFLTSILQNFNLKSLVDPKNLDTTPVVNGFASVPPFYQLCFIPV
CYP2C9 inhib: blockers of cytochrome P450 2C9 activity – biochemical, luminescence, ADME assay, primary screen | inhibition, % at 5 µM | P11712 | CYP2C9 Supersomes, luciferin-H conversion | 96,000 compounds, 20% hits;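 active means blocking of liver enzyme CYP2C9 beyond about 50% at 5 µM, limit read from the data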
CYP2C19 activ: human CYP2C19 activators, primary screen, biochemical, luminescence; Cytochrome P450 2C19 (Homo sapiens), P33261; recombinant CYP2C19, luciferin-H EGE luminescence; stronger effect = higher value; 0 = fully inhibited enzyme, 1 = untreated enzyme; activation factor at 5 µM; 96,000 tested, under 10 active; AID 1025, 2008;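 active means activation factor of at least 2 at 5 µM in the primary screen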
sEH act: soluble epoxide hydrolase activators, primary screen, biochemical, human sEH; Bifunctional epoxide hydrolase 2 (Homo sapiens), P34913; purified human sEH enzymatic activity, activator screen; activation, % at 2 µM; 91,000 compounds, 0.04% hits; in the data active means activation above about 37%
CYP2C19 inhib: blockers of cytochrome P450 2C19 activity – biochemical, luminescence, ADME assay, primary screen | CYP2C19 Supersomes, luciferin-H EGE luminescence, 30 min | inhibition, % at 5 µM | 96,000 compounds, 21% hits | AID 778, 2007;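 active means CYP2C19 inhibition above a set limit at 5 µM in the primary screen, cut at about 50% in these data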
Hits are given with their value. This is a sample that favours compounds with a hit; in the whole collection about 27% have one here.

How did Cc1cc(C)nc(NS(=O)(=O)c2ccc(NC(=S)NC(=O)CC(C)C)cc2)n1 do in these assays?
sEH inhibitor: inactive; sEH act: inactive

Results for CCOC(=O)Nc1ccc2c(c1)N(C(=O)CCN1CCN(C)CC1)c1ccccc1S2 ?
sEH inhibitor: inactive; CYP2C9 act: inactive; CYP2C9 inhib: inactive; CYP2C19 activ: inactive; sEH act: inactive; CYP2C19 inhib: inactive

What do the screens show for `Cn1c(=O)c2c(nc(CN3CCOCC3)n2CCCO)n(C)c1=O`?
CYP2C9 act: inactive; CYP2C9 inhib: inactive; CYP2C19 activ: inactive; CYP2C19 inhib: inactive

How did Clc1ccc(OCc2nc(-c3ccccn3)n[nH]2)cc1 do in these assays?
sEH inhibitor: inactive; CYP2C9 act: inactive; CYP2C9 inhib: 51; CYP2C19 activ: inactive; sEH act: inactive; CYP2C19 inhib: 65

Results for c1ccc2c(-c3nc(C4CCCCC4)no3)cc(-c3ccncc3)nc2c1 ?
sEH inhibitor: inactive; CYP2C9 act: inactive; CYP2C9 inhib: 80; CYP2C19 activ: inactive; sEH act: inactive; CYP2C19 inhib: 57

What do the screens show for `CCOC(=O)CSc1nnc(CNC(=O)Cc2ccccc2)n1C`?
sEH inhibitor: inactive; CYP2C9 act: inactive; CYP2C9 inhib: inactive; CYP2C19 activ: inactive; sEH act: inactive; CYP2C19 inhib: inactive

Results for Cc1nn(C(=O)c2c([N+](=O)[O-])cnn2C)c(C)c1Cl ?
sEH inhibitor: inactive; sEH act: inactive

Results for CC(=O)CCc1ccc2oc(C(=O)O)c(C)c2c1 ?
sEH inhibitor: inactive; CYP2C9 act: inactive; CYP2C9 inhib: inactive; CYP2C19 activ: inactive; sEH act: inactive; CYP2C19 inhib: inactive

Results for COCC(=O)N/N=C/c1ccc(Sc2nc3ccccc3s2)o1 ?
sEH inhibitor: inactive; CYP2C9 act: inactive; CYP2C9 inhib: inactive; CYP2C19 activ: inactive; sEH act: inactive; CYP2C19 inhib: inactive

How did CCOC(=O)c1sc(=S)n(-c2ccccc2OC)c1N do in these assays?
CYP2C9 act: inactive; CYP2C9 inhib: 56; CYP2C19 activ: inactive; CYP2C19 inhib: inactive

How did CON(c1nc(Cl)nc(N(C)C)n1)S(=O)(=O)c1ccccc1Cl do in these assays?
sEH inhibitor: inactive; CYP2C9 act: inactive; CYP2C9 inhib: inactive; CYP2C19 activ: inactive; sEH act: inactive; CYP2C19 inhib: 69

What do the screens show for `COc1cccc(C(=O)Nc2ccccc2N2CCOCC2)c1`?
sEH inhibitor: inactive; CYP2C9 act: inactive; CYP2C9 inhib: 53; CYP2C19 activ: inactive; sEH act: inactive; CYP2C19 inhib: 62

What do the screens show for `CCOC(=O)c1cnn(-c2ncnc3sc(C)c(C)c23)c1N`?
sEH inhibitor: inactive; CYP2C9 act: inactive; CYP2C9 inhib: inactive; CYP2C19 activ: inactive; sEH act: inactive; CYP2C19 inhib: inactive

What do the screens show for `CCOC(=O)c1cccc(NC(=O)Cn2cnc3c2c(=O)n(C)c(=O)n3C)c1`?
sEH inhibitor: inactive; CYP2C9 act: inactive; CYP2C9 inhib: 72.5; CYP2C19 activ: inactive; sEH act: inactive; CYP2C19 inhib: inactive

What do the screens show for `COc1ccc(Nc2ncc(C(=O)N3CCN(c4ccc(F)cc4)CC3)c3ccccc23)cc1`?
sEH inhibitor: inactive; CYP2C9 act: inactive; CYP2C9 inhib: 66; CYP2C19 activ: inactive; sEH act: inactive; CYP2C19 inhib: 61

What do the screens show for `CCCn1c2ccccc2c2nnc(SCC(=O)OCC)nc21`?
sEH inhibitor: inactive; CYP2C9 act: inactive; CYP2C9 inhib: inactive; CYP2C19 activ: inactive; sEH act: inactive; CYP2C19 inhib: 66

What do the screens show for `Cc1ccc(CNS(=O)(=O)N(C)C)cc1`?
sEH inhibitor: inactive; CYP2C9 act: inactive; CYP2C9 inhib: inactive; CYP2C19 activ: inactive; sEH act: inactive; CYP2C19 inhib: 62.4

How did O=C(COC(=O)c1ccccc1S(=O)(=O)N1CCCCC1)NCC(F)(F)F do in these assays?
sEH inhibitor: inactive; CYP2C9 act: inactive; CYP2C9 inhib: 70; CYP2C19 activ: inactive; sEH act: inactive; CYP2C19 inhib: inactive

How did COC(=O)c1cc(OC)c(OC)cc1NC(=O)c1c(-c2ccccc2)noc1C do in these assays?
sEH inhibitor: inactive; CYP2C9 act: inactive; CYP2C9 inhib: 75.1; CYP2C19 activ: inactive; sEH act: inactive; CYP2C19 inhib: 56.1

How did CC1CN(C(=O)CCN2C(=O)c3ccccc3C2=O)CC(C)O1 (stereo unspecified) do in these assays?
sEH inhibitor: inactive; sEH act: inactive

What do the screens show for `CSc1nnc2c(n1)c(C)nn2-c1ccc(C)cc1`?
sEH inhibitor: inactive; sEH act: inactive

Results for O=C(COC(=O)c1ccc(Cl)c(S(=O)(=O)N2CCCC2)c1)NC1CCCC1 ?
sEH inhibitor: inactive; CYP2C9 act: inactive; CYP2C9 inhib: inactive; CYP2C19 activ: inactive; sEH act: inactive; CYP2C19 inhib: 65

How did C=CCOC(=O)C1=C(C)NC(=O)NC1C1CC=CCC1 (stereo unspecified) do in these assays?
sEH inhibitor: inactive; CYP2C9 act: inactive; CYP2C9 inhib: inactive; CYP2C19 activ: inactive; sEH act: inactive; CYP2C19 inhib: 98

What do the screens show for `Cc1ccccc1-c1nnc2s/c(=C\c3ccc(N(C)C)cc3)c(=O)n12`?
CYP2C9 act: inactive; CYP2C9 inhib: inactive; CYP2C19 activ: inactive; CYP2C19 inhib: inactive

Results for CCOC(=O)CSc1ncc(-c2ccccc2)nn1 ?
sEH inhibitor: inactive; CYP2C9 act: inactive; CYP2C9 inhib: inactive; CYP2C19 activ: inactive; sEH act: inactive; CYP2C19 inhib: 70

What do the screens show for `O=C1C2C3CC(C(Br)C3Br)C2C(=O)N1c1ccccn1` (stereo unspecified)?
sEH inhibitor: inactive; CYP2C9 act: inactive; CYP2C9 inhib: inactive; CYP2C19 activ: inactive; sEH act: inactive; CYP2C19 inhib: 62

What do the screens show for `CCCCC(=O)OCCNC(=O)c1cc2ccccc2oc1=O`?
sEH inhibitor: inactive; CYP2C9 act: inactive; CYP2C9 inhib: inactive; CYP2C19 activ: inactive; sEH act: inactive; CYP2C19 inhib: 59.0

What do the screens show for `CCOC(=O)Cn1c(CN(C)Cc2ccccc2)nc2c1c(=O)n(C)c(=O)n2C`?
sEH inhibitor: inactive; sEH act: inactive
